What all share (parameters): scale not given: direction of the effect not stated beside the values
For test [1], the target named is Protein translocase subunit SecA (Escherichia coli (strain K12)) (UniProt P10408). The test can be described thus: Assay to Identify E. coli SecA ATPase Inhibitors. The class given is functional. The note with it: 30 µM.
Test [2] deals with T1, Ubiquitin-activating enzyme e1, putative (Leishmania donovani (strain BPK282A1)) (UniProt E9BSI1).
T1 sequence (whole entry): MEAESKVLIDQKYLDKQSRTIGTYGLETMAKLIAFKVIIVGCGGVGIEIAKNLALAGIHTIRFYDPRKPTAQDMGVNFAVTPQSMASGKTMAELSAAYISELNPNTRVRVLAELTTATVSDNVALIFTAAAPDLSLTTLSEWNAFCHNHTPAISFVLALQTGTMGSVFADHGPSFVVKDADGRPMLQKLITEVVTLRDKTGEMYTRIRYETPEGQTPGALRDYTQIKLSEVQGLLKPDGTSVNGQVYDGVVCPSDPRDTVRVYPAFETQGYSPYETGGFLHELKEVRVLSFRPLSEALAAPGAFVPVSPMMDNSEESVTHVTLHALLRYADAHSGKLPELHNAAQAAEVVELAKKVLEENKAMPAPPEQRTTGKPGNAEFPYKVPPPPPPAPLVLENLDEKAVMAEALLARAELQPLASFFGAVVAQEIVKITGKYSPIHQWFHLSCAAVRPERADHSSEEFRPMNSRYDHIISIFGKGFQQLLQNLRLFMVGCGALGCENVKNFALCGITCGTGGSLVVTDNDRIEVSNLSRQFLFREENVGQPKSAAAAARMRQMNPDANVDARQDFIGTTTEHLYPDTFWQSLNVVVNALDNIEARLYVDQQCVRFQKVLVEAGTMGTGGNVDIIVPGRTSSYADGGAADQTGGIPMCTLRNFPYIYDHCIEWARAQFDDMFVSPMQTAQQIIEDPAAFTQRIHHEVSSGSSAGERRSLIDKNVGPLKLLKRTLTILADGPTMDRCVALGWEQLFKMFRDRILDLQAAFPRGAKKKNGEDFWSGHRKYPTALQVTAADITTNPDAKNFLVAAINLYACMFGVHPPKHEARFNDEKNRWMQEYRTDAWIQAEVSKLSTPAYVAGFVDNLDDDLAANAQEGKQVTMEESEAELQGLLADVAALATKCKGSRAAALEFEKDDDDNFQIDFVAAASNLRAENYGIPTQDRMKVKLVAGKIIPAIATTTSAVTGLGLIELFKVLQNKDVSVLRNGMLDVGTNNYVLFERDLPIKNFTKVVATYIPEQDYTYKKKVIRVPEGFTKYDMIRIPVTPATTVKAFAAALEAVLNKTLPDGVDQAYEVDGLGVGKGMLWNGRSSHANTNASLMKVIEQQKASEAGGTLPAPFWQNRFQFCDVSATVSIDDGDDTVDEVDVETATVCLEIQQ
The test can be described thus: Leishmania donovani Ubiquitin Activating Enzyme (LdE1). The class given is functional. The note with it: 30 µM.

Test [3] has as its target AMP-activated protein kinase, AMPK (Homo sapiens) (UniProt P54646+O43741+P54619+Q9UGJ0+Q9Y478+Q13131+Q9UGI9). The test is described as follows: AMP-dependent Kinase enzyme assay. An in vitro enzyme assay that detects ADP turnover that is directly proportional to AMPK activity. This uses naive AMPK that is activated during the assay with MK-8722. The class given is functional. The conditions noted are these: 30 µM.

Test [4] deals with Sialic acid-binding Ig-like lectin 9 (Homo sapiens) (UniProt Q9Y336). The test can be described thus: Hs-Siglec9 ALPHAscreen SOP 20170721. The note with it: 10 µM.
The next test relates to Trypanosoma cruzi. The test is described as follows: Trypanosoma cruzi phosphomannomutase and mannose-1-phosphate guanylyltransferase assay. The class given is functional. The conditions noted are these: 10 µM.
Test [5] deals with T2, Arginase-2, mitochondrial (Homo sapiens) (UniProt P78540).
T2 sequence (whole entry): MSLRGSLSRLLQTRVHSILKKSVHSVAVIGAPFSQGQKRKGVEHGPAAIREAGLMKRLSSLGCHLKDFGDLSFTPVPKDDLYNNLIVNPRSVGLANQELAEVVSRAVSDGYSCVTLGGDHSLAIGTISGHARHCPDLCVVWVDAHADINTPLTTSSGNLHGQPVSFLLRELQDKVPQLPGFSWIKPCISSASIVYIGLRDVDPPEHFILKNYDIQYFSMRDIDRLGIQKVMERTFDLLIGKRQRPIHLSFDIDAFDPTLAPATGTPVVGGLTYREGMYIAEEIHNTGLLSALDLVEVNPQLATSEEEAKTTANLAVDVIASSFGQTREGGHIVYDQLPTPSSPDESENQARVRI
The test can be described thus: in vitro enzyme assay to detect the production of urea directly proportional to the activity of Arginase II. Further: in the data most compounds retested in dose-response had high values. The note with it: 33.3 µM. The class given is functional.

Test [6] concerns the target T3, Proteasome subunit beta (Trypanosoma cruzi) (UniProt O96673).
T3 sequence (whole entry): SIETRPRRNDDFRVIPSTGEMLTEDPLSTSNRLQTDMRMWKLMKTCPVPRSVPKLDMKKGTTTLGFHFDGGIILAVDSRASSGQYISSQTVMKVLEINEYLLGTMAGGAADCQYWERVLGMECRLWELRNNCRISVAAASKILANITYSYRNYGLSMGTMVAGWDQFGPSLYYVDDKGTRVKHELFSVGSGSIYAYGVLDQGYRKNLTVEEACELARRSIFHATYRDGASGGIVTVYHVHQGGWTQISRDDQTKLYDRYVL
The test is described as follows: Trypanosoma cruzi proteasome chymotrypsin-like activity (TcProtChymo) assay. Further: in the data most compounds retested in dose-response had high values. The class given is functional. The note with it: 9.37 µM.

The next test is filed under the species Homo sapiens. The test is described as follows: To identify inhibition of the IFN signalling (Jak-Stat) pathway via expression of an eGFP reporter gene under the control of an IFN-stimulated response element (ISRE) containing MxA promoter. The class given is functional. The conditions noted are these: 30 µM.
Test [7] deals with T4, Tyrosyl-tRNA synthetase, putative (Trypanosoma cruzi (strain CL Brener)) (UniProt Q4DSP6).
T4 sequence (whole entry): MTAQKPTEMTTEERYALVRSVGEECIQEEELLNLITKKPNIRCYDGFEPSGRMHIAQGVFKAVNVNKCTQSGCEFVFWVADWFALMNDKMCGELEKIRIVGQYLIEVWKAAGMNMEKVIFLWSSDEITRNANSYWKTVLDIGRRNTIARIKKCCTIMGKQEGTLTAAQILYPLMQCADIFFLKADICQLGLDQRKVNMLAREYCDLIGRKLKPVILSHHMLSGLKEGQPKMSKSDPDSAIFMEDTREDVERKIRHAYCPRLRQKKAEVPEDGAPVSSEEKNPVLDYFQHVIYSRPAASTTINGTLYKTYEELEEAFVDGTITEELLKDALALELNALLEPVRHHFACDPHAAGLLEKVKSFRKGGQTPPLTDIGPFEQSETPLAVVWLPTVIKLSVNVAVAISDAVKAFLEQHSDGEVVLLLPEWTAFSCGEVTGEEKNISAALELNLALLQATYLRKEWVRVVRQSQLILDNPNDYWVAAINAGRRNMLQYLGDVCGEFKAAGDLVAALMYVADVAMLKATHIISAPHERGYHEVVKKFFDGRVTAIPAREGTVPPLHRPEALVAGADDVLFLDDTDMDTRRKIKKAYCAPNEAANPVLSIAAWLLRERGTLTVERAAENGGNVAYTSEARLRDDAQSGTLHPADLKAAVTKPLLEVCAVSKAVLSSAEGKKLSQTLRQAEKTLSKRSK
The test can be described thus: Trypanosoma cruzi tyrosyl tRNA synthetase (TcYRS) _High Tyrosine SOP. Further: in the data most compounds retested in dose-response had high values. The class given is functional. The conditions noted are these: 30 µM.

The target of test [8] is T4, Tyrosyl-tRNA synthetase, putative (Trypanosoma cruzi (strain CL Brener)). The test is described as follows: Trypanosoma cruzi tyrosyl tRNA synthetase (TcYRS) SOP. The conditions noted are these: 30 µM. The class given is functional.
Test [9] has as its target Chromo domain-containing protein 1 (Saccharomyces cerevisiae (strain ATCC 204508 / S288c) (Baker's yeast)) (UniProt P32657). The test can be described thus: ScCHD-1 Enzyme Inhibition Assay. Further: in the data most compounds retested in dose-response had high values. The class given is functional. The conditions noted are these: 30 µM.

For some of these results: Measured potencies and affinities stand elsewhere.

Sialic acid-binding Ig-like lectin 9 (Homo sapiens), sequence (Q9Y336 whole entry): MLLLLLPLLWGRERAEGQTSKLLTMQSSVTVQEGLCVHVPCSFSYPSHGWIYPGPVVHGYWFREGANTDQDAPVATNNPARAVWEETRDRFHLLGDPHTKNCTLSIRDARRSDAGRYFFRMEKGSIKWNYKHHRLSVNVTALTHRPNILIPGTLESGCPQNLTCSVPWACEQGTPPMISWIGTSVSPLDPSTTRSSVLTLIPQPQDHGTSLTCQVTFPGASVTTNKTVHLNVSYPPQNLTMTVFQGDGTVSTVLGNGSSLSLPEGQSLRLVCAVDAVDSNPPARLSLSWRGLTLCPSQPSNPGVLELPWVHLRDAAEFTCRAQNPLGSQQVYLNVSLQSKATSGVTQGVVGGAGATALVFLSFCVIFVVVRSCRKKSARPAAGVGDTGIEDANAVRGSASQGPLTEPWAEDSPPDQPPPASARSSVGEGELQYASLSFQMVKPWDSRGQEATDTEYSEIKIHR
Protein translocase subunit SecA (Escherichia coli (strain K12)), sequence (P10408 whole entry): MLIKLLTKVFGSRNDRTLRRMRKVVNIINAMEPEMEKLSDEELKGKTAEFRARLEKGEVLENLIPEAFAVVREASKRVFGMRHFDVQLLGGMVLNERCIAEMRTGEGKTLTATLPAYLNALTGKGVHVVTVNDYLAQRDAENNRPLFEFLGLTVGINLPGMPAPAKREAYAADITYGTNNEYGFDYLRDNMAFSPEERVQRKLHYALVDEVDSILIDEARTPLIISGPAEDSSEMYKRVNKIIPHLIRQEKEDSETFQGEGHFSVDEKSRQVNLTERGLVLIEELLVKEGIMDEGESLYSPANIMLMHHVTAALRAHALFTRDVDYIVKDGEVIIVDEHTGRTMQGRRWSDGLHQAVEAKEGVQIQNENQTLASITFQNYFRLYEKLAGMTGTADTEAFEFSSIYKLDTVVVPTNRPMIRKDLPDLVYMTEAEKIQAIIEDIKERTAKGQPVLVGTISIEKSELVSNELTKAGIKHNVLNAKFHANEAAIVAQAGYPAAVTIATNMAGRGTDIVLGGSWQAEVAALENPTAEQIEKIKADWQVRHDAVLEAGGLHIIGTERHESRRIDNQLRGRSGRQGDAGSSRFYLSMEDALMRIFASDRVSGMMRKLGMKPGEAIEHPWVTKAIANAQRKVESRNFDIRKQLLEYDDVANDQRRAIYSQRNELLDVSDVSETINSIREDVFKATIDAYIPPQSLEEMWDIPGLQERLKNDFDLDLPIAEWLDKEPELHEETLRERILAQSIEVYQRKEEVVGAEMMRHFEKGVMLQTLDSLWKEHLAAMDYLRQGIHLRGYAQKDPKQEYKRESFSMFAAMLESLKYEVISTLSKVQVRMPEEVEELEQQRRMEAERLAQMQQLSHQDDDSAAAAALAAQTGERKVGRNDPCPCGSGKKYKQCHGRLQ
Chromo domain-containing protein 1 (Saccharomyces cerevisiae (strain ATCC 204508 / S288c) (Baker's yeast)), sequence (P32657 whole entry, the tested form may be a part): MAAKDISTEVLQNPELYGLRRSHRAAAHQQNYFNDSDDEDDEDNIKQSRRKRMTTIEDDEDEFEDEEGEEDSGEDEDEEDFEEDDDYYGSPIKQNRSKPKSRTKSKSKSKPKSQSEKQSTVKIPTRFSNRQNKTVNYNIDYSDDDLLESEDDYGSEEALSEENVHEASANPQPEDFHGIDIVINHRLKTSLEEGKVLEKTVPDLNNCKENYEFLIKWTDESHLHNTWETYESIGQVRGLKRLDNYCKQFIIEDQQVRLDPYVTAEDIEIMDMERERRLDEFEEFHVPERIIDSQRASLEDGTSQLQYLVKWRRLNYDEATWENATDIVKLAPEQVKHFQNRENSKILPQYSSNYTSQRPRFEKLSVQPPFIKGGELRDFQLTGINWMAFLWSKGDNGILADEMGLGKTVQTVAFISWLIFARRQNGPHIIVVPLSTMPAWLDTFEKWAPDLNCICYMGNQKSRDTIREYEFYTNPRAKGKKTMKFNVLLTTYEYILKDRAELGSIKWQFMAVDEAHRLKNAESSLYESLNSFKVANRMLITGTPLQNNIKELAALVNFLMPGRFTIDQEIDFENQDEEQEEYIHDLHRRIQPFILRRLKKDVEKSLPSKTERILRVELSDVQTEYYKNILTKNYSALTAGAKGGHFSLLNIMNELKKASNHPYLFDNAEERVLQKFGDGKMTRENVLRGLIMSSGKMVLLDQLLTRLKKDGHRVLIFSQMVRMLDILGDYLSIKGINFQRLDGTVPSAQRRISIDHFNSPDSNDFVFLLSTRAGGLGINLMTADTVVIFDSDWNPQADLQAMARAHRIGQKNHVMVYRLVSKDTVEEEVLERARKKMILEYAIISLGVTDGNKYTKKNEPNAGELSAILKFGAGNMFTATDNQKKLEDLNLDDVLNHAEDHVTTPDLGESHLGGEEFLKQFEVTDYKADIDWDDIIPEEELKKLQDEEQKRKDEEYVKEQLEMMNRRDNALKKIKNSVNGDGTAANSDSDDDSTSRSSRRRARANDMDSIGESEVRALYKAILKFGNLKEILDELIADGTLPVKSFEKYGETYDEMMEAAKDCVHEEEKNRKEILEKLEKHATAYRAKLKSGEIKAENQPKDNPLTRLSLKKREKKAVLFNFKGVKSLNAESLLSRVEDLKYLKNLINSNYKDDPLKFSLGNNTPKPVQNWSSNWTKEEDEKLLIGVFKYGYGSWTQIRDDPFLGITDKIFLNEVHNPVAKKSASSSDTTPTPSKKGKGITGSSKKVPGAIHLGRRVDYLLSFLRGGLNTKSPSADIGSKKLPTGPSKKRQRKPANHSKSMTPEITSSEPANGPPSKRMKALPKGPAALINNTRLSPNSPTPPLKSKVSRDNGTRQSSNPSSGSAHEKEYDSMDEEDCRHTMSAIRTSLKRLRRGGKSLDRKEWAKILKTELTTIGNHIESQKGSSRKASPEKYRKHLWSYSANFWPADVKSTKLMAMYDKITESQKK

For the compound `O=C(CCc1nc2cccnc2[nH]1)Nc1cccnc1`, the Percent Effect in [1] is -3.23%; in test [2], 22.7%; in [3], -1.32%; in test [4] it was 1.96%; in the test on Trypanosoma cruzi it was 3.14%; in [5], -2.29%. For the same compound, the Percent Effect is 14.1% in test [6]; -1.85% in the test listed under Homo sapiens; 2.12% in test [7]; 20.5% in test [8]; -7.05% in test [9].
Consider `CC(C)C1CN(C(=O)c2ccc(N3CCCC3)nc2)CCS1` (stereo unspecified), for which the Percent Effect in test [1] was -4.92%; in test [2], 2.6%; in [3], 0.107%; in test [4] it was 2.6%; in the test on Trypanosoma cruzi, -0.492%; in test [5] it was 0%. Besides, the Percent Effect was -1.17% in test [6]; -12.6% in the test filed under Homo sapiens; 4.3% in [7]; 6.17% in test [8]; -1.7% in test [9].
As to `O=C(CCC1CCCC1)NCCn1nc(C2CCNC2)c2cccnc21` (stereo unspecified), the Percent Effect in test [1] was -0.0662%; in test [2], 0%; in test [3], 8.6%; in test [4], 2.58%; in the test with Trypanosoma cruzi, 4.53%; in test [5], -0.699%. Also, the Percent Effect in [6] was 3.26%; in the test listed under Homo sapiens, -34.5%; in [7], 3.19%; in [8] it was 6.41%; in [9], -1.12%.
Turning to `O=C1CC(c2cccnc2)C2(CCN(S(=O)(=O)C3CC3)CC2)N1` (stereo unspecified), the Percent Effect in test [1] is -5.32%; in [2], 8.11%; in test [3], 1.06%; in [4], -2.02%; in the test with Trypanosoma cruzi it was 3.42%; in test [5], -4.78%. Further, the Percent Effect in test [6] is 15.3%; in the test listed under Homo sapiens, -9.26%; in test [7], 4.32%; in test [8] it was 12.8%; in [9] it was 2.44%.
As to `CCc1nnc2n1CCN(C(=O)C(C)COCc1ccccc1)C2` (stereo unspecified), the Percent Effect is -1.9% in test [1]; 10.5% in [2]; 0.611% in [3]; -4.15% in test [4]; 7.94% with Trypanosoma cruzi; -1.44% in [5]. Also, the Percent Effect in [6] was 6.68%; in the test filed under Homo sapiens it was -1.54%; in test [7] it was 3.45%; in test [8] it was 16.1%; in test [9], -2.72%.
In the case of `CC(C)c1nc2n(n1)CC(NCc1ccncc1)CC2` (stereo unspecified), the Percent Effect was -3.2% in [1]; 5.26% in [2]; -3.06% in [3]; -0.0553% in [4]; 2.63% with Trypanosoma cruzi; -5.92% in [5]. Further, the Percent Effect in [6] is 4.12%; in the test filed under Homo sapiens it was 3.22%; in test [7], 2.13%; in test [8], 5.2%; in test [9], -1.54%.
With `CN(Cc1ccco1)[C@@H]1CN(C(=O)c2ccnnc2)C[C@@H]2CCCO[C@@H]21`, the Percent Effect in [1] was -2.86%; in test [2], 2.74%; in test [3], -3.12%; in [4], 2.33%; with Trypanosoma cruzi, 4.76%; in test [5], 2.4%. The Percent Effect was 0.77% in test [6]; -17.3% in the test listed under Homo sapiens; 2.08% in test [7]; 8.64% in test [8]; 1.23% in [9].
Regarding `CCc1nccc(CN2CCCC(c3nn(C)c(=O)n3CC)C2)n1` (stereo unspecified), the Percent Effect in [1] was -3.27%; in [2], 8.11%; in test [3], -2.62%; in [4], 37.3%; in the test on Trypanosoma cruzi, 2.64%; in test [5], 8.19%. The Percent Effect was -1.63% in [6]; 2.84% in the test listed under Homo sapiens; 4.3% in test [7]; 13.6% in [8]; -3.17% in [9].
For the compound `Fc1ccc(OCCCN2CCOC(Cn3cncn3)C2)cc1` (stereo unspecified), the Percent Effect was -1.31% in [1]; -3.8% in test [2]; 6.98% in [3]; 5.51% in [4]; 3.79% with Trypanosoma cruzi; -3.23% in test [5]. In addition, the Percent Effect is 3.43% in test [6]; 2.48% in the test listed under Homo sapiens; 0% in test [7]; 2.53% in test [8]; -15.5% in [9].
`CCN(Cc1nc2c(cnn2C)c(=O)[nH]1)c1cccc(F)c1`: the Percent Effect in [1] was -1.38%; in test [2], 11.4%; in [3], 6.32%; in test [4], 2.17%; in the test with Trypanosoma cruzi, -2.36%; in test [5], -6.24%. Moreover, the Percent Effect was 15.3% in test [6]; 9.49% in the test listed under Homo sapiens; 1.04% in test [7]; 15.2% in test [8]; -15.7% in [9].
In the case of `CN(C)C(=O)NC[C@H]1OC[C@@H]2CCN(Cc3ccoc3)C[C@@H]21`, the Percent Effect in test [1] is 2.83%; in test [2], 2.67%; in test [3], 24.1%; in test [4] it was -3.37%; with Trypanosoma cruzi, -5.41%; in test [5], -66.8%. The Percent Effect was 8.38% in test [6]; 36.1% in the test filed under Homo sapiens; 3.12% in test [7]; 10% in [8]; -4.56% in test [9].
